Assay outcomes (PubChem BioAssay)
In the library only some 18% were active in any assay of this set; here they are far more common.
TGFb SMAD3 inh = inhibitors of TGF-b signaling. HepG2 CAGA-GFP TGF-b/SMAD3 reporter, GFP fluorescence, 18 h; TGF-beta stimulated, 500 pg/mL final. Potency, µM (doses to about 46.1 µM), actives largely listed as inhibitors. 410,000 compounds, 1.2% hits. AID 588855; further: nearly all actives have a fitted effect of over 65% in size
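Inhibition of TGF-beta-driven CAGA-GFP reporter expression in HEPG2 cells is measured by cellular GFP fluorescence after 18 h stimulation with 500 pg/mL recombinant TGF-beta in 1% FBS medium at 37 degrees C.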
IL1B secr inh = blocks inflammasome-driven IL-1 beta release. THP-1 LPS/ATP IL-1B secretion, AlphaLISA, 16 h; stronger effect = lower value. activity change, % at 57.5 µM. 360,000 compounds, 4.7% hits. AID 743279; in the data active means activity change below about -50%; inconclusive means mostly about -30% to -49%
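Secreted IL-1B measured by AlphaLISA bead assay after 16 h compound exposure of THP-1 cells; compounds (final up to 57.5 uM) added 1 h before LPS (250 ng/mL) and ATP (1.25 mM) stimulation; lower signal means less secretion.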
TDP1 cell CPT = DT40-hTDP1 cell growth loss with CPT; chicken DT40 Tdp1-/-;hTDP1 cells + 20 nM CPT, ATP luminescence, 48 h; Potency, µM (doses to about 46.2 µM), most hits filed as inhibitors; 420,000 compounds, 12% hits; further: nearly all actives have a fitted effect of over 55% in size
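Chicken DT40 Tdp1-/- cells stably complemented with human TDP1 were seeded at 400 cells/well in medium containing 20 nM camptothecin, exposed to pin-transferred compounds, and grown at 37 °C for at least 48 hr. Viability was read as ATP luminescence.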
HepG2 tox = kills HepG2 cells in TGF-b inhibitor counter-screen; HepG2 CAGA-GFP viability, ATP luminescence, 18 h; Potency, µM (series often up to 46.1 µM), hits mostly cytotoxic; 410,000 compounds, 0.76% hits
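HepG2 CAGA-GFP cells (1000/well, DMEM with 1% FBS) received compound, then TGF-beta at 500 pg/mL final, and were incubated 18 hours at 37 degrees C. Viability was read by CellTiter-Glo luminescence. Media-only wells were set as complete cell-killing and DMSO as no toxicity.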
TDP1 cell noCPT = qHTS for Inhibitors of human tyrosyl-DNA phosphodiesterase 1 (TDP1): qHTS in cells in absence of CPT. DT40 Tdp1-/- hTDP1 cells, no CPT, ATP luminescence, 48 h. Potency, µM (highest dose often 46.2 µM), actives largely listed as inhibitors. 420,000 compounds, 15% hits. AID 686978, 2013; further: nearly all actives have a fitted effect of over 55% in size
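Camptothecin absent (DMSO only). Human TDP1-complemented DT40 knockout cells, 400 cells/well, 37 °C for minimum 48 hr; ATP measured via CellTiter-Glo, 30 min dark incubation, luminescence.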
TDP1 inh = inhibitors of human tyrosyl-DNA phosphodiesterase TDP1 | recombinant TDP1, AlphaScreen DNA substrate cleavage | Potency, µM (top dose mostly 130 µM), most hits filed as inhibitors | 350,000 compounds, 0.28% hits | AID 485290; further: nearly all actives have a fitted effect of over 40% in size
Target sequence (Q9NUW8 whole entry, looked up): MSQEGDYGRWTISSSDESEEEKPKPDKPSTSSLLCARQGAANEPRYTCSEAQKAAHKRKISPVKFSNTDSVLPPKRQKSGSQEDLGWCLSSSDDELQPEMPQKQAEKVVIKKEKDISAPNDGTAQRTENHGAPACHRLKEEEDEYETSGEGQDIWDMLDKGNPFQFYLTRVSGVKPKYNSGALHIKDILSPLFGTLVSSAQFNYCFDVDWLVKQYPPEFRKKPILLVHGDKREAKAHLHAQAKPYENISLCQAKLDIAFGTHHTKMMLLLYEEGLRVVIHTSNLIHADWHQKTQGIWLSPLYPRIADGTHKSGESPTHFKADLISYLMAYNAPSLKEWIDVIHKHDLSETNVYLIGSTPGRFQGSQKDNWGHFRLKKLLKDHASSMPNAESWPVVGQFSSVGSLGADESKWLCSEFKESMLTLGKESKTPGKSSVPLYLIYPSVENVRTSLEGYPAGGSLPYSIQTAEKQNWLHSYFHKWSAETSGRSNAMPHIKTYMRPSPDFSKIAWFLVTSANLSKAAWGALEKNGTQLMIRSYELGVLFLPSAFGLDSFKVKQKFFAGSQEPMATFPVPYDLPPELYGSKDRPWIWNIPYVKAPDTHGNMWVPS
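Recombinant human Tdp1 (E. coli-expressed, 1 nM final) preincubated with compounds 15 min at room temperature, then 5'-biotin/3'-phosphotyrosine-FITC DNA substrate (15 nM final) added for 5 min. AlphaScreen beads (10 ug/ml final) added 10 min; cleavage lowers signal.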
A number is an active result; . = inactive; ? = inconclusive; / = no result shown; ! = repeats disagree; [ ] = remark or other dose. Unless noted, the call rests on the fitted dose curve; in most records, active means well fitted curve in the direction sought with a large enough effect; inconclusive means small, poorly fitted or top-dose-only effect, or another doubt; inactive means no such curve, though single readings can be large; an effect the other way counts as inactive or inconclusive.

SMILES | TGFb SMAD3 inh | IL1B secr inh | TDP1 cell CPT | HepG2 tox | TDP1 cell noCPT | TDP1 inh
COc1ccc(CCNc2nc(SCc3ccc(F)cc3)nc3ccccc23)cc1OC | . | / | 7.3µM | . | 7.3µM | .
CCCCCC(=O)OCc1ccc(C2=CC(=O)CC(C)(C)C2=O)cc1 | . | . | . | . | . | /
Cc1occc1C(=O)N1CCC2(CCCN(Cc3ccc(F)c(F)c3)C2)C1 (stereo not drawn) | ? | . | 15µM | . | 16µM | .
Cc1ccc2cccc(N)c2n1 | . | . | . | . | . | .
Cc1c(F)cccc1NC(=O)CCCCCC1NC(=O)NC1C (stereo not drawn) | . | -96.9 | . | . | . | .
CNc1oc(/C=C/c2cc(OC)c(OC)c(OC)c2)nc1C#N | . | / | ? | . | 23µM | .
CCCc1cc(C(=O)Cc2ccc(C(=O)OCC)o2)c(O)cc1O | . | . | . | . | . | .
COC(=O)NC1(C(F)(F)F)C(=O)Nc2c1c(=O)n(C)c(=O)n2C (stereo not drawn) | . | . | . | . | . | .
CCOC(=O)C1CCCN(C(=O)c2ccc3nc(-c4cccc(OC)c4)oc3c2)C1 (stereo not drawn) | . | . | 3.26µM | . | 2.91µM | .
CCc1nc2ccc(C(=O)NCCOc3ccc(OC)cc3)cn2c1N(C)Cc1cccs1 | ? | -52 | ? | . | ? | /
CCc1cccc(C)c1NC(=O)Cn1cnc2c1c(=O)n(C)c(=O)n2C | . | / | ? | . | . | .[12.3 µM]
COc1ccc(C2c3ccc(O)cc3Oc3ncn4nc(-c5ccccn5)nc4c32)cc1 (stereo not drawn) | . | . | . | . | . | /
CCOC(=O)N1CCN(c2ncnc3scc(-c4ccccc4)c23)CC1 | . | . | 15µM | . | 8.2µM | /
Cc1nc2ccn(Cc3cccs3)c(=O)c2cc1C(=O)N1CCN(c2ccccc2F)CC1 | 20µM | / | ? | . | ? | .
CCN1CCN(c2cc(-c3ccc(F)cc3)c3c(n2)CCCCCC3)CC1 | / | / | . | / | . | /
Cc1ccc2[nH]c3c(c2c1)CCCC3NC(=O)CCl (stereo not drawn) | ? | -100 | 6.5µM | 18µM | 2.3µM | /
CC1(C)N=C(N)N=C(N)N1c1cccc(C(=O)O)c1 | . | . | . | . | . | .
CCOCCCn1c(=S)[nH]c2cc(C(=O)NCc3ccc(F)cc3)ccc2c1=O | . | . | . | . | . | .
CCO[C@@H]1OC(C(=O)NCc2nc3ccccc3[nH]2)=C[C@H](c2ccc(C(F)(F)F)cc2)[C@H]1CCCO | ? | -64 | ? | . | ? | .
COc1ccc(-n2c(SCC(=O)NC3CCCCC3)nc3c([nH]c4ccccc43)c2=O)cc1 | . | / | ? | . | 20.6µM | .
CN(C)c1ccc(NC(=O)Cn2c(SCc3ccccc3F)nc3cccnc32)cc1 | . | / | ? | . | ? | .
CCOC(=O)c1c(NC(=O)CC)sc(C(=O)NC2CCCC2)c1C | . | . | . | . | . | .
Cc1noc(/C=C/c2cccs2)c1S(=O)(=O)N1CCC(C(=O)NCCCN2CCCC(C)C2)CC1 (stereo not drawn) | . | -50.9 | ? | . | ? | .
CCN(CC)S(=O)(=O)c1ccc(C)c(NC(=O)COC(=O)CNC(=O)c2ccc(C(C)(C)C)cc2)c1 | . | . | . | . | . | .
COc1cc(OC)cc(C(=O)OCC(=O)Nc2cccc(S(=O)(=O)NC3=NCCCCC3)c2)c1 | . | . | ? | . | 21µM | .
SMILES | TGFb SMAD3 inh | IL1B secr inh | TDP1 cell CPT | HepG2 tox | TDP1 cell noCPT | TDP1 inh
CCOC(=O)COc1ccccc1/C=C1\NC(=O)NC1=O | . | -91.1 | . | . | . | .
COc1ccc(CNC(=O)c2oc3c(c2C)-c2nn(Cc4ccccc4Cl)cc2CC3)cc1 | . | / | ? | . | 23.1µM | .
C#Cc1ccc(CN2CCN(CCCc3ccccc3)C(CCO)C2)cc1 (stereo not drawn) | . | -55 | . | . | ? | /
Cc1cc(C)n(-c2nc(SCC(=O)NCC3CCCO3)c3c4c(sc3n2)CCCC4)n1 (stereo not drawn) | / | / | / | / | / | .
Cc1ccccc1CN1Cc2cccc3c2[C@H](C=CC3)CC1=O | ? | / | 11µM | . | 10µM | /
COc1ccc(CNC(=O)c2cc3c(=O)n(Cc4ccco4)ccc3nc2C)c(OC)c1 | ? | / | ? | . | ? | .
CC1CC(C)(C)N(C(=O)CSc2ccc(-c3ccc(F)cc3)nn2)c2ccccc21 (stereo not drawn) | . | -90 | ? | . | 22µM | .
Cc1cccc(N/N=C(\C#N)S(=O)(=O)C(C)(C)C)c1 | . | . | . | . | ? | .
Cc1cccc(-c2noc(-c3ccccc3NC(=O)C3CC(=O)N(c4ccccc4C)C3)n2)c1 (stereo not drawn) | . | / | 23.1µM | . | 14.6µM | .
CCCNC(=O)C1(C)CCCN(Cc2cc3ccccc3o2)C1 (stereo not drawn) | . | . | 16µM | . | 23µM | /
O=C(NCC1CC1)c1ccc2nc(-c3ccoc3)c(-c3ccoc3)nc2c1 | . | / | ? | . | 11µM | .
Cc1ccc2c(c1)[C@@H]1CN(C)CC[C@@H]1N2S(=O)(=O)c1ccc(F)cc1 | . | . | ? | . | ? | .
COc1cc(OC)c(OC)cc1CN1CCCC(C(=O)c2ccc3c(c2)OCO3)C1 (stereo not drawn) | . | . | . | . | . | .
CS(=O)(=O)c1ccc(C(=O)OCC(=O)N2CC(=O)Nc3ccccc32)cc1[N+](=O)[O-] | . | / | 1.12µM | . | 0.708µM | .
O=C(CCn1cnc2ccccc2c1=O)NCc1ccccc1 | . | / | ? | . | . | .
CCOC(=O)c1c(C)n(-c2ccccc2)c2ccc(OC(=O)c3ccccc3NC(=O)C(C)(C)C)cc12 | ? | / | ? | 22.4µM | 11.6µM | .[12.3 µM]
CC(=O)c1cccc(NC(=O)CCS(=O)(=O)c2ccc(Br)s2)c1 | . | . | . | . | ? | .
Oc1[nH]c2ccccc2c1N=NC(=S)NCCc1ccccc1 | 11.2µM | . | 16.4µM | . | ? | .
CCOc1ccc(NC(=O)c2sc3nc(C)nc(N4CCOCC4)c3c2C)cc1 | . | -53 | . | . | ? | .
O=C(c1ccc(F)cc1)N1CCC(C(=O)N2CCN(Cc3ccc4c(c3)OCO4)CC2)CC1 | . | . | . | . | . | /
O=S(=O)(c1ccccc1)N1CC2CC(Br)C(Br)CC21 (stereo not drawn) | . | . | . | . | . | /
N#CC(C#N)=C/C=C(\Nc1ccc(Cl)cc1)c1ccc(Cl)cc1 | . | . | . | . | ? | /
